Assay results from PubChem BioAssay (EPA / NIEHS).
Activity calls are given as the source filed them. How the source made its calls: active means hit-call score of the fitted dose curve at least 0.9, where 1 is the maximum; inactive means score below 0.9.

Key:
[1] = read-out: Interferon-gamma inducible Protein 10 (IP10), CXCL10 (gene 3627); assay: BSK_KF3CT_IP10: BioMAP Diversity Plus: KF3CT Assay for Interferon-gamma inducible Protein 10 (IP10) Biomarker Activity (AID 2283068); settings: primary human keratinocytes with fibroblasts; actives raise or lower the signal
Method in brief: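 Human keratinocyte plus foreskin fibroblast primary co-culture exposed to test chemical for 24 h; IP-10 measured by ELISA. Concentration-response fitted bidirectionally against DMSO control as baseline.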

[2] = BSK_KF3CT_SRB: Viability Assessment in the BioMAP Diversity Plus: KF3CT Assay (AID 2283069); settings: primary human keratinocytes with fibroblasts;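 further: total protein by sulforhodamine B staining as a cytotoxicity measure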
Method in brief: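 Cytotoxicity was gauged by SRB staining (0.1% SRB, 10% TCA fixation, 560 nm) of parallel cultures at 24 h. The cells were primary human skin keratinocytes co-cultured with fibroblasts, and activity was fitted in both directions against DMSO.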

[3] = read-out: Interleukin-1 alpha (IL1a), IL1A (gene 3552); assay: BSK_KF3CT_IL1a: BioMAP Diversity Plus: KF3CT Assay for Interleukin-1 alpha (IL1a) Biomarker Activity (AID 2283070); settings: primary human keratinocytes with fibroblasts; actives raise or lower the signal
Method in brief: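 IL-1a was detected by ELISA 24 h after chemical treatment of a co-culture of human skin keratinocytes and foreskin fibroblasts. Gain or loss of signal was fitted against the DMSO baseline.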

[4] = read-out: TIMP metallopeptidase inhibitor 2 (TIMP2), TIMP2 (gene 7077); assay: BSK_KF3CT_TIMP2: BioMAP Diversity Plus: KF3CT Assay for TIMP metallopeptidase inhibitor 2 (TIMP2) Biomarker Activity (AID 2283071); settings: primary human keratinocytes with fibroblasts; actives raise or lower the signal
Method in brief: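 Chemicals were dosed onto human skin primary co-cultures of keratinocytes and foreskin fibroblasts, and TIMP-2 was measured by ELISA after 24 hours. Activity in either direction was fitted relative to DMSO.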

[5] = read-out: Transforming growth factor beta 1 (TGFb1), TGFB1 (gene 7040); assay: BSK_KF3CT_TGFb1: BioMAP Diversity Plus: KF3CT Assay for Transforming growth factor beta 1 (TGFb1) Biomarker Activity (AID 2283072); settings: primary human keratinocytes with fibroblasts; actives raise or lower the signal
Method in brief: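 KF3CT co-culture (keratinocytes + fibroblasts), 24 h exposure → TGF-b1 ELISA → bidirectional fit, DMSO = baseline. Parallel SRB total-protein staining (0.1% SRB, 10% TCA fixation, 560 nm) for cytotoxicity.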

[6] = read-out: C-C motif chemokine 2 (Homo sapiens) (UniProt P13500); assay: BSK_KF3CT_MCP1: BioMAP Diversity Plus: KF3CT Assay for Monocyte Chemoattractant Protein 1 (MCP1/CCL2) Biomarker Activity (AID 2283073); settings: primary human keratinocytes with fibroblasts; actives raise or lower the signal
Method in brief: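 Keratinocytes and foreskin fibroblasts were co-cultured, dosed with chemical, and sampled 24 h later. MCP-1 was quantified by ELISA, and the endpoint was analyzed with bidirectional fitting using DMSO as negative control.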

[7] = read-out: Matrix Metallopeptidase 9 (MMP9), MMP9 (gene 4318); assay: BSK_KF3CT_MMP9: BioMAP Diversity Plus: KF3CT Assay for Matrix Metallopeptidase 9 (MMP9) Biomarker Activity (AID 2283074); settings: primary human keratinocytes with fibroblasts; actives raise or lower the signal;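 on AC50: MMP9 protein level quantified by ELISA in the co-culture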
Method in brief: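 MMP-9 quantified by ELISA after 24 h chemical treatment of primary human skin keratinocyte/fibroblast co-cultures; gain or loss fitted against DMSO, with parallel SRB staining (0.1% SRB, 560 nm) for overt cytotoxicity.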

[8] = read-out: urokinase plasminogen activator (uPA), PLAU (gene 5328); assay: BSK_KF3CT_uPA: BioMAP Diversity Plus: KF3CT Assay for urokinase plasminogen activator (uPA) Biomarker Activity (AID 2283075); settings: primary human keratinocytes with fibroblasts; actives raise or lower the signal
Method in brief: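 ELISA read-out of uPA 24 h after dosing human skin keratinocytes co-cultured with foreskin fibroblasts. Signal change fitted both ways relative to DMSO; sulforhodamine B on parallel cultures marks overt cytotoxicity.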

CD40, CD40 (gene 958) = assay: BSK_LPS_CD40: BioMAP Diversity Plus: LPS Assay for CD40 Biomarker Activity (AID 2283076); settings: primary human HUVEC with PBMC; actives raise or lower the signal
Method in brief: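 CD40 signal, measured by ELISA, is fitted in both directions relative to DMSO vehicle. The system is an LPS-driven human vascular primary co-culture of endothelial cells and PBMC, sampled 24 h after compound addition.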

[9] = read-out: E-selectin (Homo sapiens) (UniProt P16581); assay: BSK_LPS_Eselectin: BioMAP Diversity Plus: LPS Assay for Eselectin Biomarker Activity (AID 2283077); settings: primary human HUVEC with PBMC; actives raise or lower the signal
Method in brief: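 Signal of E-selectin, detected by ELISA, served as the endpoint; cells were umbilical vein endothelium with PBMC, read 24 h after treatment. DMSO defined baseline, and both increases and decreases were fitted.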

Sequence of E-selectin (Homo sapiens) (P16581 whole entry, looked up): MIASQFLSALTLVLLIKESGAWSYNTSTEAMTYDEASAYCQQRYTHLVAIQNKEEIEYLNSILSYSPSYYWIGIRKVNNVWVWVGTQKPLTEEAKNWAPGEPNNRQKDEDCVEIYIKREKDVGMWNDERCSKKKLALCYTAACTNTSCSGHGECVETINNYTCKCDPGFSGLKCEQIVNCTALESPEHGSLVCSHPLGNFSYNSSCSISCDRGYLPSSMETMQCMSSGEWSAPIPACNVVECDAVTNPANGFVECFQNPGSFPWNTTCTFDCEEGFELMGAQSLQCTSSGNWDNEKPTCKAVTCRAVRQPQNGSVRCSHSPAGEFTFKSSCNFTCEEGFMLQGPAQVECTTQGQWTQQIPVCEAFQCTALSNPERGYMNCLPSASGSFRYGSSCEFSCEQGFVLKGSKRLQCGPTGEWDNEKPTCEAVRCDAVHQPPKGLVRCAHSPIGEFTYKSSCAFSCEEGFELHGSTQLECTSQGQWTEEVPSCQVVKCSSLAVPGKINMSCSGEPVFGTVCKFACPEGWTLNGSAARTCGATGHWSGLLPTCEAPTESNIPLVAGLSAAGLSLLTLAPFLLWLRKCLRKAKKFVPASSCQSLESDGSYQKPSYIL

Compound | AC50 [1] | AC50 [2] | AC50 [3] | AC50 [4] | AC50 [5] | AC50 [6] | AC50 [7] | AC50 [8] | AC50 (CD40, CD40 (gene 958)) | AC50 [9] | outcome [2] | outcome [3] | outcome [4] | outcome [5] | outcome [6] | outcome [7] | outcome [8] | outcome [9] | outcome [1] | outcome (CD40, CD40 (gene 958))
CCCCOCN(C(=O)CCl)c1c(CC)cccc1CC | 26.4 µM (active) | 35.6 µM (active) | 35.3 µM (active) | 31.6 µM (active) | 32.7 µM (active) | 39.1 µM (active) | 25.7 µM (active) | 31.3 µM (active) | 22.5 µM (active) | 31.3 µM (active) | – | – | – | – | – | – | – | – | – | –
COC(=O)c1c(C(F)F)nc(C(F)(F)F)c(C2=NCCS2)c1CC(C)C | 21.8 µM (active) | – | – | – | – | – | – | – | 7.78 µM (active) | – | inactive | inactive | inactive | inactive | inactive | inactive | inactive | inactive | – | –
COc1ccc(-c2ccccc2)cc1NNC(=O)OC(C)C | – | – | – | – | – | – | – | – | – | – | inactive | inactive | inactive | inactive | inactive | inactive | inactive | inactive | inactive | inactive
C=CCOC(=O)C(C)(C)OC(=O)c1cc(-n2c(=O)cc(C(F)(F)F)n(C)c2=O)ccc1Cl | 6.34 µM (active) | – | – | 27.9 µM (active) | – | 1.89 µM (active) | – | – | 6.73 µM (active) | – | inactive | inactive | – | inactive | – | inactive | inactive | inactive | – | –
CCN(CC)C(=O)C(C)Oc1cccc2ccccc12 (stereo not given) | – | – | – | – | – | – | – | – | – | – | inactive | inactive | inactive | inactive | inactive | inactive | inactive | inactive | inactive | inactive
CCNP(=S)(OC)O/C(C)=C/C(=O)OC(C)C (stereo not given) | 0.148 µM (active) | – | – | – | – | 0.733 µM (active) | – | – | – | – | inactive | inactive | inactive | inactive | – | inactive | inactive | inactive | – | inactive
CCSC(=O)N1CCCCCC1 | – | – | – | – | – | – | – | – | – | – | inactive | inactive | inactive | inactive | inactive | inactive | inactive | inactive | inactive | inactive
O=C(Nc1ccccc1-c1ccc(Cl)cc1)c1cccnc1Cl | 0.128 µM (active) | – | – | – | – | 0.843 µM (active) | – | – | – | – | inactive | inactive | inactive | inactive | – | inactive | inactive | inactive | – | inactive
CC1(C)CON(Cc2ccccc2Cl)C1=O | – | – | – | – | – | – | – | – | – | – | inactive | inactive | inactive | inactive | inactive | inactive | inactive | inactive | inactive | inactive
Cc1cc(C)nc(Nc2ccccc2)n1 | – | – | – | – | – | – | – | – | – | – | inactive | inactive | inactive | inactive | inactive | inactive | inactive | inactive | inactive | inactive
COC(=O)NS(=O)(=O)c1ccc(N)cc1 | – | – | – | – | – | – | – | – | – | – | inactive | inactive | inactive | inactive | inactive | inactive | inactive | inactive | inactive | inactive
CC1(C)C(C(=O)OC(C#N)c2cccc(Oc3ccccc3)c2)C1(C)C (stereo not given) | – | – | – | – | – | – | 5.56 µM (active) | – | 12.9 µM (active) | – | inactive | inactive | inactive | inactive | inactive | – | inactive | inactive | inactive | –
N#Cc1c[nH]cc1-c1cccc2c1OC(F)(F)O2 | – | – | – | – | – | – | – | – | 7.2 µM (active) | – | inactive | inactive | inactive | inactive | inactive | inactive | inactive | inactive | inactive | –
CCC(C)n1c(=O)[nH]c(C)c(Br)c1=O (stereo not given) | – | – | – | – | – | – | – | – | – | – | inactive | inactive | inactive | inactive | inactive | inactive | inactive | inactive | inactive | inactive
Cc1c(COC(=O)[C@@H]2[C@H](/C=C(\Cl)C(F)(F)F)C2(C)C)cccc1-c1ccccc1 | – | – | – | – | – | – | – | – | – | – | inactive | inactive | inactive | inactive | inactive | inactive | inactive | inactive | inactive | inactive
CS(=O)(=O)c1ccc(C(=O)C2C(=O)CCCC2=O)c([N+](=O)[O-])c1 | – | – | – | – | – | – | – | – | – | – | inactive | inactive | inactive | inactive | inactive | inactive | inactive | inactive | inactive | inactive
CNC(=O)N(C)c1nnc(C(C)(C)C)s1 | – | – | – | – | – | – | – | – | – | – | inactive | inactive | inactive | inactive | inactive | inactive | inactive | inactive | inactive | inactive
CO/N=C(/C1=NOCCO1)c1ccccc1Oc1ncnc(Oc2ccccc2Cl)c1F | 7.33 µM (active) | – | 20 µM (active) | – | – | 28.6 µM (active) | 30.6 µM (active) | – | 13 µM (active) | 15.2 µM (active) | inactive | – | inactive | inactive | – | – | inactive | – | – | –
